Screens (PubChem BioAssay)
Shown are actives, neighbours in structure and some others; about 13% of the full set was active somewhere.
Pf growth 48h: Primary qHTS for delayed death inhibitors of the malarial parasite plastid, 48 hour incubation. P. falciparum luciferase growth in erythrocytes, 48 h. Potency, µM (highest dose often 28.7 µM), actives largely listed as inhibitors. 310,000 compounds, 5.9% hits. AID 504832, 2011
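Growth was read as firefly luciferase luminescence after a 48 h, 37 C, 5% CO2 exposure of compounds to reporter-bearing P. falciparum cultures (0.1% parasitemia, 2% hematocrit final) in Albumax-supplemented RPMI 1640.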
Pf growth 96h: Primary qHTS for delayed death inhibitors of the malarial parasite plastid, 96 hour incubation; P. falciparum luciferase reporter growth, 96 h; Potency, µM (highest dose often 28.7 µM), usual class: inhibitors; 320,000 compounds, 6.9% hits
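P. falciparum expressing integrated firefly luciferase grown in erythrocytes (2% hematocrit, 0.05% parasitemia final) with compounds for 96 hours at 37 C, 5% CO2. Growth inhibition read as loss of luminescence after adding luciferase detection reagent.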
HCMV inh: qHTS Assay for inhibitors of the human cytomegalovirus (HCMV) | HFF cells, HCMV-luciferase reporter, 72 h; stronger effect = lower value | activity change, negative = inhibition, % at 57.5 µM | 410,000 compounds, 4.5% hits; in the data active = activity change below about -60%; inconclusive = no clear call, values can overlap the other calls; inactive = above about -39%
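Screen run at 2 compound doses on HFFs infected with reporter HCMV, MOI 1 PFU/cell. Luciferase activity from cell lysates at 72 h post infection gave inhibition relative to buffer-only and Salinomycin wells.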
HCV inhibitor: qHTS Assay for Inhibitors of Hepatitis C Virus (HCV). Huh7.5.1 HCVcc-Cre infection, luciferase reporter, 44 h. Potency, µM (titrated, usually from 41.8 µM), usual class: inhibitors. 340,000 compounds, 3.4% hits
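1,000 cells/well; 4 h culture; + compound; + HCVcc-Cre (~0.5 moi); 44 h; luciferase substrate, RT 15 min; read 15 sec.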
Large screens that a line does not name were inactive. Unless noted, calls follow the shape of the dose curve; as a rule, active = well fitted inhibition curve with a large enough effect; inconclusive = small, poorly fitted or top-dose-only effect, or another doubt; inactive = no such curve, though single readings can be large or run the other way.

Oc1ccc(-c2nc3ccccc3s2)c(O)c1	none
Oc1ccc(-c2cnns2)c(O)c1	Pf growth 48h 10µM, Pf growth 96h 12µM, HCMV inh inconclusive, HCV inhibitor inconclusive
Cc1ccc(NC(=O)CSc2nnc(CCCCCNC(=O)OC(C)(C)C)o2)c(C)c1	Pf growth 96h 13µM
Cc1cccc(C(=O)Nc2ccc3ccccc3c2)c1	HCMV inh -101.7, HCV inhibitor inconclusive
NC(=O)CC(NC(=O)Cc1cccc2ccccc12)c1ccc(NCCc2ccc(F)cc2)c([N+](=O)[O-])c1 (centres undefined)	Pf growth 48h inconclusive, HCMV inh -67
Cc1cc(C(=O)CSCCCn2c(=O)[nH]c3ccccc32)c(C)n1C	Pf growth 48h 13.1µM, HCV inhibitor inconclusive
COCCCNCCC(CCC(C)C)c1ccc2c(c1)OCO2 (centres undefined)	Pf growth 48h inconclusive, Pf growth 96h inconclusive, HCV inhibitor 14µM
CS(=O)(=O)NCCc1csc2nc(-c3ccccc3)nn12	none (no result: Pf growth 48h, Pf growth 96h, HCV inhibitor)
O=c1oc2c(O)c(O)cc3c(=O)oc4c(O)c(O)cc1c4c23	Pf growth 48h 5.2µM, Pf growth 96h 3.7µM (no result: HCMV inh)
COc1ccc(-c2sc3ccc(N4CCOCC4)cc3c2C#CCCO)cc1	HCV inhibitor 4µM (no result: Pf growth 48h, Pf growth 96h)
CCOc1ccc(N2C(=O)C(CC(=O)Nc3ccccc3)N(Cc3ccccn3)C2=S)cc1 (centres undefined)	Pf growth 48h inconclusive, Pf growth 96h 9.3µM
CC(C)c1ccc(NC(=O)CSC2=Nc3ccccc3C3=NC(CC(=O)NCc4ccco4)C(=O)N23)cc1 (centres undefined)	none (no result: Pf growth 48h, Pf growth 96h, HCV inhibitor)
COc1ccc(OC)c(NC(=O)CN2C(=O)NC3(CCCc4ccccc43)C2=O)c1 (centres undefined)	Pf growth 96h inconclusive
COc1ccccc1NC(=O)N[C@H]1CC[C@@]23CCCN2C(=O)CCC[C@H]3[C@H]1C	none (no result: Pf growth 48h, Pf growth 96h, HCV inhibitor)
OCCCCCN=c1cc(-c2ccccc2)oc2ccc(Cl)cc12	Pf growth 48h inconclusive, Pf growth 96h 13µM, HCMV inh -62, HCV inhibitor inconclusive
COC(=O)c1c(C)nn(-c2ccc(F)c(Cl)c2)c1-c1cc(C)on1	HCV inhibitor 8.91µM
Cc1ccc(NC(=O)CN2C(=O)COc3ccc(S(=O)(=O)N4CCCCCC4)cc32)c(C)c1	none (no result: Pf growth 48h, Pf growth 96h, HCV inhibitor)
COc1cccc(-c2nc3c(c(SCC(=O)N4CCOCC4)n2)Cc2c(CO)cnc(C)c2O3)c1	Pf growth 48h inconclusive, Pf growth 96h 13µM, HCV inhibitor 11µM (no result: HCMV inh)
COCc1[nH]nc2c1C(c1ccc(OC)cc1)C(C#N)=C(N)O2 (centres undefined)	Pf growth 96h 1.3µM
CCc1ccc(-c2nc(CSCC(=O)N3CCN(c4ccccn4)CC3)c(C)o2)cc1	HCV inhibitor 16µM (no result: Pf growth 96h)
CCOC(=O)C1(Cc2cccc(OC)c2)CCN(Cc2ccccc2)CC1	Pf growth 48h inconclusive, Pf growth 96h inconclusive, HCV inhibitor inconclusive
Cc1csc(SCC(=O)c2c(N)n(CC(C)C)c(=O)n(C)c2=O)n1	HCMV inh -75, HCV inhibitor 16µM (no result: Pf growth 96h)
O=C1OC(CN(Cc2ccccc2)Cc2ccccc2)CN1N=Cc1ccc([N+](=O)[O-])o1 (centres undefined)	none (no result: Pf growth 48h, Pf growth 96h)
CN(c1ccccc1)c1nc(N)c([N+](=O)[O-])c(Nc2cccc(F)c2)n1	Pf growth 48h inconclusive, Pf growth 96h inconclusive, HCV inhibitor inconclusive
COc1ccc(O[C@H]2C=C[C@@H](c3ccccc3)O[C@@H]2COC(=O)CC/C(C)=N/O[C@H](C)c2cn([C@@H]3COC[C@H]3O)nn2)cc1	Pf growth 48h 15µM, Pf growth 96h inconclusive (no result: HCMV inh)
COC(=O)C1=C(C)NC(=O)NC1c1ccccc1 (centres undefined)	Pf growth 96h inconclusive
CC(C)Nc1nc(NC(C)C)nc(N(C#N)CCOc2ccc(Cl)cc2Cl)n1	Pf growth 48h 10µM, Pf growth 96h inconclusive, HCV inhibitor inconclusive
COc1ccc(-c2ccc(C#N)c(OC(=O)c3c(Cl)cccc3Cl)n2)cc1	Pf growth 48h inconclusive, HCV inhibitor 5µM
CCn1c(=O)n(-c2ccc(F)c(Cl)c2)c(=O)c2c3c(sc21)CN(C(C)=O)CC3	none (no result: Pf growth 48h, Pf growth 96h, HCV inhibitor)
COc1ccc(CNC(=O)c2cnc3sc4cc(OC)ccc4n3c2=O)cc1	none (no result: Pf growth 48h, Pf growth 96h, HCV inhibitor)
Cc1cccc2[nH]c3c(N4CC=C(c5ccc(F)cc5)CC4)ncnc3c12	Pf growth 48h 10µM, Pf growth 96h inconclusive, HCMV inh inconclusive, HCV inhibitor 13µM
Cc1c(-c2ccccc2)c(=O)oc2c(CN3CCN(C)CC3)c(O)ccc12	none (no result: Pf growth 48h, Pf growth 96h, HCV inhibitor)
